Rv3671c inh – Rv3671c serine protease inhibitors, primary screen, biochemical, fluorescence polarization, M. tuberculosis H37Rv. inhibition, % at 5.96 µM. 0.048% of 320,000 active. P9WHR9; in the data active means inhibition above about 38%;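 further: extracellular domain of Rv3671c used as enzyme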
Target sequence (P9WHR9 whole entry, looked up, the tested form may be a part): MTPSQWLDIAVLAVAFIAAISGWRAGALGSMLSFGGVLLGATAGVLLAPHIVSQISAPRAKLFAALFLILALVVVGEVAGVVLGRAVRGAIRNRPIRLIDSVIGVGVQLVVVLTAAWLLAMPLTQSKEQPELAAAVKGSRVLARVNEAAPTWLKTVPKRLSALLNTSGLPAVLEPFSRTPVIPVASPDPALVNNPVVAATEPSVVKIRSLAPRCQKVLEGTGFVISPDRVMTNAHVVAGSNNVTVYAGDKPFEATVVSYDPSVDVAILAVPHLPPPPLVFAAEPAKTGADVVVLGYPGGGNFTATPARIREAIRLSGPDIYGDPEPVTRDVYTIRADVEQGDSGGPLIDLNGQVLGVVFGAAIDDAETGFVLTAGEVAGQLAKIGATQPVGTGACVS
Mtb BioA inh – M. tuberculosis BioA enzyme inhibitors, primary screen, biochemical, plate reader, single point, HTS; 7,8-diaminopelargonic acid synthase BioA (Mycobacterium tuberculosis); purified M. tuberculosis BioA enzyme; inhibition, % at 9.99 µM; 0.096% of 360,000 active; AID 602481, 2012; in the data active means inhibition above about 40%
Mtb FBA inh – Mtb FBA enzyme inhibitors, primary screen, biochemical, fluorescence, strain H37Rv; Fructose-bisphosphate aldolase (Mycobacterium tuberculosis (strain ATCC 25618 / H37Rv)), …; purified M. tuberculosis FBA, fluorescence read-out; inhibition, % at 1 µM; 2.3% of 360,000 active
Target sequence (P9WQA3 whole entry, looked up): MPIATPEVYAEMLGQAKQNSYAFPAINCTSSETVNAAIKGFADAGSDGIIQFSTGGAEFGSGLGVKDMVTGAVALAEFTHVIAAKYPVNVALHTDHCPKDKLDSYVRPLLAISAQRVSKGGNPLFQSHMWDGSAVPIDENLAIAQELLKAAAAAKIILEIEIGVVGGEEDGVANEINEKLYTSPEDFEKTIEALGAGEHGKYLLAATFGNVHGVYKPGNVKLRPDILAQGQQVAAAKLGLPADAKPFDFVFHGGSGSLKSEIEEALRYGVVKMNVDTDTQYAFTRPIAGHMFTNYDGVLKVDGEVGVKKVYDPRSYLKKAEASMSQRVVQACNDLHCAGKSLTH
GDH-TPI counter-1 – GDH-TPI coupling enzyme inhibitors, primary screen, artefact control for M. tuberculosis FBA inhibitor project, biochemical, absorbance, full deck; GDH-TPI coupled enzyme counterscreen, NADH absorbance; inhibition, % at 4.8 µM; 1.2% of 360,000 active; AID 588335, 2011; in the data active means inhibition above about 30%
FadD28 FP inh – inhibitors of FadD28 bisubstrate probe binding, primary screen, biochemical, fluorescence polarization, single point | Mycobacterium tuberculosis FadD28 fatty-acid-AMP ligase | inhibition, % at 12.5 µM | 0.22% of 360,000 active | AID 588549, 2011; in the data active means inhibition above about 8.5%, passing the limit was not always enough
Mtb FBA inh conf – M. tuberculosis aldolase blockers, biochemical, fluorescence, strain H37Rv, confirmation. inhibition, % at 1 µM. 78% of 5,600 active. purified M. tuberculosis FBA, fluorescence read-out. shares compounds with Mtb FBA inh
GDH-TPI counter-2 – GDH-TPI coupling enzyme inhibitors, artefact control for M. tuberculosis FBA inhibitor project, biochemical, fluorescence, high throughput. shares compounds with Mtb FBA inh. GDH-TPI coupled enzyme counterscreen. inhibition, % at 1 µM. 81% of 5,600 active. AID 652141, 2013; in the data active means inhibition above about 10%
Large screens that a line does not name were inactive (follow-up assays come after a bar, where shown). Shown are actives, neighbours in structure and some others; about 3% of the full set was active somewhere. Unless noted, no stated cut-off is given here; in the data, active means inhibition above about 27%; inactive means the rest.

CNC[C@@H]1Oc2ccc(NC(=O)Cc3ccccc3)cc2CC(=O)N([C@@H](C)CO)C[C@H]1C	none (no result: Rv3671c inh, Mtb FBA inh, GDH-TPI counter-1, FadD28 FP inh)
CC1Cc2c([nH]c3ccccc23)C(=O)N1 (stereo unspecified)	Mtb FBA inh 32 | Mtb FBA inh conf active | GDH-TPI counter-2 148
O=C(Nc1ccc2c(c1)C(=O)NC2=O)c1cccc(Cl)c1	none
CCOC(=O)CSc1nc(N)c(C#N)c(-c2ccc(OCC)cc2)c1C#N	none
O=C1NC(=O)c2cc3ccccc3cc21	Mtb FBA inh 36.5 | Mtb FBA inh conf 34.4 | GDH-TPI counter-2 23.9
COc1cccc2sc3cc(NCc4ccc5c(c4)OCO5)ccc3c(=O)c12	Mtb FBA inh 53, GDH-TPI counter-1 39 | Mtb FBA inh conf inactive | GDH-TPI counter-2 19
CCCCCn1c(=N)c(S(=O)(=O)c2ccc(Cl)cc2)cc2c(=O)n3cccc(C)c3nc21	none
CC(C)(C)c1cc(=O)n2c(C#N)c(C#N)nc2[nH]1	Mtb FBA inh 80 | Mtb FBA inh conf 47 | GDH-TPI counter-2 40
N#Cc1nc(-c2ccco2)oc1N1CCc2ccccc2C1	Mtb FBA inh 46 (no result: Mtb BioA inh) | Mtb FBA inh conf 52 | GDH-TPI counter-2 39
CN1c2ccccc2C(=O)NC1c1ccc(Cl)cc1 (stereo unspecified)	none (no result: Mtb BioA inh)
COc1ccc(-c2ccc(-c3noc(C(C)C)n3)c(OC)n2)cc1	Mtb FBA inh 108 | Mtb FBA inh conf 135 | GDH-TPI counter-2 107
C[C@@H]1CN([C@H](C)CO)C(=O)c2cc(NS(=O)(=O)c3ccccc3)ccc2O[C@@H]1CN(C)Cc1ccccc1	none (no result: Rv3671c inh, Mtb FBA inh, GDH-TPI counter-1, FadD28 FP inh)
COC(=O)C1C(O)=C(C=Nc2cccc3ccccc23)C(=O)CC1(C)C (stereo unspecified)	Mtb FBA inh 31.8 (no result: Mtb BioA inh) | Mtb FBA inh conf 131.4 | GDH-TPI counter-2 93.5
O=C(O)Cn1c(-c2ccccc2)cc2ccccc21	Mtb FBA inh 47 | Mtb FBA inh conf 104 | GDH-TPI counter-2 95
O=C(CS(=O)(=O)c1ccccc1)c1cc2cc(F)ccc2oc1=O	Mtb FBA inh 62 | Mtb FBA inh conf inactive | GDH-TPI counter-2 inactive
COC(=O)C1=CN(CC2CCCO2)C=C(C(=O)OC)C1c1ccsc1 (stereo unspecified)	Mtb FBA inh 82.7 | Mtb FBA inh conf inactive | GDH-TPI counter-2 inactive
CN(C)CCn1c(SCc2ccccc2C#N)nc2c(sc3ccccc32)c1=O	Mtb FBA inh 50 | Mtb FBA inh conf 75 | GDH-TPI counter-2 59
Cc1cc(C)c2nc(NCCCNC(=S)NCCCN(C)C)c(C#N)cc2c1	Mtb FBA inh 58.5 (no result: Mtb BioA inh) | Mtb FBA inh conf 52.2 | GDH-TPI counter-2 42.8
CCCc1cc(=O)oc2cc(C)cc(OC(C)C(=O)NCC(O)c3ccccc3)c12 (stereo unspecified)	Mtb FBA inh 75.7 | Mtb FBA inh conf inactive | GDH-TPI counter-2 inactive
Cc1ccc(S(=O)(=O)NCC[C@H]2CC[C@@H](NC(=O)c3ccccn3)[C@H](CO)O2)cc1	none (no result: Rv3671c inh, Mtb FBA inh, GDH-TPI counter-1, FadD28 FP inh)
COc1ccc2cc(C(c3nnnn3C(C)(C)C)N3CCSCC3)c(=O)[nH]c2c1 (stereo unspecified)	none
O=C(c1ccccc1)N1N=C(c2ccccc2)CC1c1ccccc1 (stereo unspecified)	none (no result: FadD28 FP inh)
COc1cc2cc(C(=O)N[C@@H](Cc3ccccc3)C(=O)O)n(C)c2c(OC)c1OC	none
O=C(O)CSC(C(=O)Nc1ccc(Br)cc1)c1ccc(Cl)cc1 (stereo unspecified)	none (no result: Mtb BioA inh)
CCCNC(=O)N(C)C[C@H]1Oc2cc(-c3ccccc3F)ccc2S(=O)(=O)N([C@H](C)CO)C[C@@H]1C	none (no result: Rv3671c inh, Mtb FBA inh, GDH-TPI counter-1, FadD28 FP inh)
CN(C)CCCNC(=O)C[C@H]1C=C[C@H](NS(=O)(=O)c2ccc(F)cc2)[C@H](CO)O1	none (no result: Rv3671c inh, Mtb FBA inh, GDH-TPI counter-1, FadD28 FP inh)
Cc1ccc2c(c1)sc1nc(=O)ccn12	none
COC(=O)c1cc2cc(OC)ccc2n1C	none
Cc1cccn2c(=O)c3cc(C(=O)N4CCCCC4)sc3nc12	Mtb FBA inh 64, GDH-TPI counter-1 31 (no result: FadD28 FP inh) | Mtb FBA inh conf 122 | GDH-TPI counter-2 83
Cc1cc(OC(C)C(=O)NCC2CCC(C(=O)O)CC2)c2c(C)cc(=O)oc2c1 (stereo unspecified)	Mtb FBA inh 86.5 | Mtb FBA inh conf 194.7 | GDH-TPI counter-2 190.3
O=C(c1ccccc1)N1C[C@H]2[C@@H](c3ccccc31)[C@@H](CO)N2Cc1cc(F)ccc1F	none (no result: Rv3671c inh, Mtb FBA inh, GDH-TPI counter-1, FadD28 FP inh)
CO[C@@H]1CN(C)C(=O)c2ccc(NS(C)(=O)=O)cc2OC[C@H](C)N(Cc2ccccn2)C[C@@H]1C	none (no result: Rv3671c inh, Mtb FBA inh, GDH-TPI counter-1, FadD28 FP inh)
COC(=O)[C@@H]1[C@@H](CO)[C@@H]2Cn3c(cccc3=O)[C@@H]2N1C(=O)C1CC1	none (no result: Rv3671c inh, Mtb FBA inh, GDH-TPI counter-1, FadD28 FP inh)
CCC1Cc2c(nc(N)c3c(N)nc(N4CCOCC4)c(C#N)c23)O1 (stereo unspecified)	Mtb FBA inh 37 (no result: Mtb BioA inh) | Mtb FBA inh conf 147 | GDH-TPI counter-2 122
Cn1ccc2c(-c3cccnc3)cc3c(c21)C1CCC3O1 (stereo unspecified)	none (no result: Rv3671c inh, GDH-TPI counter-1)
Cc1cc(C)nc(NC(=O)Cc2cccs2)n1	Mtb FBA inh 31.6 | Mtb FBA inh conf 112.8 | GDH-TPI counter-2 86.9
NNC(=O)c1cc(-c2cccs2)nc2ccccc12	Mtb FBA inh 44 (no result: Mtb BioA inh) | Mtb FBA inh conf 110 | GDH-TPI counter-2 92
Cc1cc(OCC(=O)N[C@@H](CSCc2ccccc2)C(=O)O)c2c(C)c(C)c(=O)oc2c1	Mtb FBA inh 62 | Mtb FBA inh conf 78 | GDH-TPI counter-2 68
COc1ccc(S(=O)(=O)Nc2ccc3c(c2)CC(=O)N([C@H](C)CO)C[C@@H](C)[C@H](CN(C)C(=O)Nc2ccc(F)cc2)O3)cc1	none (no result: Rv3671c inh, Mtb FBA inh, GDH-TPI counter-1, FadD28 FP inh)
OC[C@H]1[C@@H](c2ccc(-c3cccc(F)c3)cc2)[C@@H]2CN(CCC(F)(F)F)CCCCN12	none (no result: Rv3671c inh, Mtb FBA inh, GDH-TPI counter-1, FadD28 FP inh)
Cn1c(=O)c2c(C(=O)O)cc(-c3ccccc3)nc2n(Cc2ccccc2)c1=O	none
Cc1cc(-c2ccccc2)n2nc(N)nc2n1	Mtb FBA inh 33.6 | Mtb FBA inh conf 97.5 | GDH-TPI counter-2 76.1
COC(=O)c1ccc(NC(=O)COc2ccc(S(=O)(=O)N3CCCCC3)cc2)cc1	none

Source: PubChem
